Reference: PubChem BioAssay (EPA / NIEHS)
Activity calls are given as the source filed them. The calls were made as follows: active = hit-call score of the fitted dose curve at least 0.9, where 1 is the maximum; inactive = score below 0.9.

read-out: Cellular tumor antigen p53 (Homo sapiens) (UniProt P04637); assay: LTEA_HepaRG_TP53: Life Technologies and Expression Analysis (LTEA) Assay for Tumor Protein P53 (TP53) using HepaRG (AID 2283537); conditions: mRNA level, 48 h; actives raise or lower the signal
How it was run: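 Read-out is TP53 transcript level by microfluidic qRT-PCR, normalised to three housekeeping genes and fitted bidirectionally against DMSO. Human HepaRG cells received compounds for 48 h, highest concentration 100 uM.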

Cellular tumor antigen p53 (Homo sapiens), sequence (P04637 whole entry, looked up): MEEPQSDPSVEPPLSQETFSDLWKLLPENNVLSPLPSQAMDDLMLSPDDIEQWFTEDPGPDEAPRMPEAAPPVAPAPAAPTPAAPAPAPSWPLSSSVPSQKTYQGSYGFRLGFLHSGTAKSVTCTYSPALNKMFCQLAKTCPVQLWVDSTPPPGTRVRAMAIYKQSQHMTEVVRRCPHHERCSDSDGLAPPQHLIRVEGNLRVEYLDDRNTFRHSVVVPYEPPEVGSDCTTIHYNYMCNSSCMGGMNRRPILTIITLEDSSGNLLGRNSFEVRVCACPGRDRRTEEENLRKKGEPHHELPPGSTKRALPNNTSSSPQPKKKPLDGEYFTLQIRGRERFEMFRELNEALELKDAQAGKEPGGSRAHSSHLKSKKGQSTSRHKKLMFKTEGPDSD

SMILES | outcome | AC50
COc1cccc(-c2ccc(/C=C\CN3CCCCCC3)cc2Cl)c1 | inactive | –
CC[C@H]1CC[C@H](NCc2cc3c(cc2OC)[C@H]2C[C@H]2C(=O)N3C)[C@H](c2ccccc2)N1 | inactive | –
CCCCCCCCO | inactive | –
Fc1ccccc1[C@@H](F)COC1CCC(Nc2ncnc3[nH]ncc23)CC1 (stereo not given in full) | inactive | –
CNCc1ccc(NC(=O)c2c[nH]c3c2C(=O)CCC3)cc1 | inactive | –
O=c1[nH]c2ccc(S(=O)CCN3CCC(Cc4ccc(F)cc4)CC3)cc2o1 (stereo not given) | inactive | –
CCOC(=O)c1ccc(C2CCC(NC[C@H](O)COc3ccc(O)c(NS(C)(=O)=O)c3)CC2)cc1 (stereo not given in full) | inactive | –
CCN(C(=O)c1cc(C)cc(OC[C@H](C)Nc2ccncc2)c1)C(C)C | – | 9.37 µM (active)
Cc1ccc(O)cc1 | inactive | –
CNS(=O)(=O)c1cc(C(=O)N2CCC(CCN3C4CCC3CC(n3c(C)nc5ccccc53)C4)(c3cccc(F)c3)CC2)c(Cl)cc1F (stereo not given) | inactive | –
CC(C)CCO | inactive | –
CCCCC(CC)COC(=O)CCCCCCCCC(=O)OCC(CC)CCCC (stereo not given) | inactive | –
CN(C)c1ccc(Cc2ccc(N(C)C)cc2)cc1 | inactive | –
CCNc1ccccc1 | inactive | –
CCn1nc(Cc2ccccc2)cc1C1CCN(C[C@H]2C[C@H](N(C)[C@@H](C(=O)O)C(C)C)C[C@@H]2c2cccc(F)c2)CC1 | inactive | –
CC(C)CCCCCCOC(=O)c1ccc(C(=O)OCCCCCCC(C)C)c(C(=O)OCCCCCCC(C)C)c1 | inactive | –
CC(C)=CCC/C(C)=C/CO | inactive | –
CC(=O)c1ccc2c(c1)[C@H](NC(=O)c1ccc(F)cc1)[C@@H](O)C(C)(C)O2 | inactive | –
O=C(O)CCN(C1(C(=O)NO)CCCC1)S(=O)(=O)c1ccc(Oc2ccc(F)cc2)cc1 | inactive | –
Cc1ccc(N)cc1O | inactive | –
CCCC(=O)OCC | inactive | –
CC1=CC(=O)CC(C)(C)C1 | inactive | –
COC(=O)CC(=O)OC | inactive | –
CCCCC(CC)COC(=O)c1ccc(C(=O)OCC(CC)CCCC)cc1 (stereo not given) | inactive | –
COc1ccc2sc(C(=O)Nc3nnn[nH]3)c(OC(C)C)c2c1 | – | 38.9 µM (active)
Cc1c(-c2cccnc2)c2ccccc2n1CCCCC(=O)O | inactive | –
CCc1cc(SCc2sc(-c3ccc(C(F)(F)F)cc3)nc2CN2CCN(c3ccc(OC)cc3)CC2)ccc1OCC(=O)O | – | 7.74 µM (active)
CCOC(=O)COc1ccc2c(c1)CC(NCC(O)c1cccc(Cl)c1)CC2 (stereo not given) | inactive | –
CCOc1cccc(-n2cc(C(=O)N3CCN(c4cc(C(=O)O)c5ccccc5c4)CC3)nc2-c2ccc(C)cc2)c1 | – | 91.5 µM (active)
COCCOc1cc2cc(C(=O)NC3CCN(C(C)C)CC3)n(CC(=O)Nc3ccc(Cl)cn3)c2cn1 | inactive | –
